Screen size: about 68,000 compounds; about 2,700 (4%) showed an effect of 50% or more. For the sample, strong results were picked, then their nearest neighbours and some compounds at random.

The test system of this experiment is Plasmodium berghei. The experiment can be described thus: Screen against P. berghei liver stage (PbLuc), transformed with Luciferase, at 2uM. The format is functional, HepG2. Particulars: tested at 2 uM.
With `COc1ccc(CNC(=O)NCCc2csc(C)n2)cn1`, the INHIBITION was found to be -33.61%.

Turning to `O=c1oc(-c2cccs2)nn1CC(O)c1ccccc1` (stereo not given), the INHIBITION was found to be 60.95%.

In the case of `CCOc1cccc(C(=O)Nc2ccn(CC)n2)c1`, the INHIBITION is reported as 6.64%.

Turning to `CCC(C)n1cnc(S(=O)(=O)N(C)C)c1` (stereo not given), the INHIBITION is recorded as -15.03%.

Take `c1ccc(CN2CCC(CCNc3ncnc4c3CCNCC4)C2)cc1` (stereo not given): the INHIBITION is listed as 31.3%.

As for `O=C(C1CC1)N(Cc1ccc2cc[nH]c2c1)C1CC1`, the INHIBITION is 11.43%.

`CN1C[C@@H](N)C[C@H]1c1nc(-c2ccc3c(c2)OCO3)no1`: the INHIBITION was 28.2%.

As for `O=C(c1ccco1)N1CCC[C@]2(C[C@H](Oc3ncccc3F)CO2)C1`, the INHIBITION is -9.69%.

With `COc1ccc2c(c1)C1(CCNCC1)CC2NC1CC1` (stereo not given), the INHIBITION was 0%.

For the compound `CCOC(=O)COC1CCN(C(C)=O)CC(=O)N(C)c2ccccc21` (stereo not given), the INHIBITION was determined as 19.99%.

In the case of `O=C(NCc1cccnc1)Nc1cc(C(F)(F)F)c[nH]c1=O`, the INHIBITION is -13.92%.

In the case of `O=c1c(NCc2ccco2)c(NCC(O)CN2CCOCC2)c1=O` (stereo not given), the INHIBITION is given as 53.33%.

For the compound `CCn1cc(NC(=O)NCC(c2cccc(F)c2)N(C)C)cn1` (stereo not given), the INHIBITION was -41.59%.

As to `Cc1nc[nH]c1C(=O)N1CCCC2(CN(C)C(=O)O2)C1` (stereo not given), the INHIBITION turned out to be 1.06%.

As for `O=C(NCC1(Sc2ccccc2)CC1)c1ccc(=O)[nH]n1`, the INHIBITION is reported as -5.26%.

As to `O=c1n(CC2CC2)nc(C2CCNCC2)n1Cc1ccccc1`, the INHIBITION stood at 51.19%.

For the compound `CC(C)S(=O)(=O)NCC1CCCN(C(=O)c2ccc3c(c2)OCCO3)C1` (stereo not given), the INHIBITION was determined as 21.39%.

`COc1ccccc1OCc1cc(C(=O)N2CCC(NC(C)=O)C2)n[nH]1` (stereo not given): the INHIBITION was -49.85%.

On to `COc1ccc2c(c1)C1(CCN(Cc3ccncc3)CC1)N(C)CC2`, for which the INHIBITION was 32.14%.

`Cc1cnn(CC2CCCCN2CCS(C)(=O)=O)c1` (stereo not given): the INHIBITION is 44.41%.

Regarding `C1CCC(CNC2CCSCC2)(N2CCOCC2)CC1`, the INHIBITION worked out at 60.13%.

For `CCN(CC1CCOC1)C(=O)NCc1nnc2n1CCCCC2` (stereo not given), the INHIBITION stood at 7.24%.

On to `CCS(=O)(=O)c1ccc2oc([C@H]3CCN(Cc4ccccn4)C3)nc2c1`, for which the INHIBITION was found to be 30.4%.

Regarding `CCc1nc2n(n1)CC(NCc1cn(C)nc1-c1cccnc1)CC2` (stereo not given), the INHIBITION came to 54.29%.

On to `COc1ccc(CCC(C)Nc2cccc(SC)c2)cc1` (stereo not given), for which the INHIBITION is given as 2.5%.

Take `Cc1ccc(C)c(OC(C)C(=O)Nc2cccnc2)c1` (stereo not given): the INHIBITION is 1.42%.

As for `Cc1nc(C(=O)N2CC[C@@]3(C[C@@H](NS(C)(=O)=O)CCO3)C2)cs1`, the INHIBITION was 68.95%.

Regarding `Cn1ncnc1NCc1ccccc1Cl`, the INHIBITION is listed as 6.75%.

As for `Cn1cc(C2CCCN2C(=O)COCCc2ccccc2)cn1` (stereo not given), the INHIBITION is reported as 50.76%.

`COCCc1noc(CN2CCCC(Cn3nc(C)nc3C)C2)n1` (stereo not given): the INHIBITION was 30.91%.

Regarding `Cc1cccc(NC(=O)c2[nH]nc(C(C)C)c2Br)n1`, the INHIBITION was found to be 80.46%.

For `COCC(NC(=O)c1ccco1)c1cccc(C(F)(F)F)c1` (stereo not given), the INHIBITION stood at 39.45%.

For `COc1c(Br)c(C(=O)NC2CCCC2)nn1C`, the INHIBITION came to 32.75%.

Turning to `O=C1CC(c2ccc(C(=O)O)cc2)c2ncn(-c3cccc(F)c3)c2N1` (stereo not given), the INHIBITION was -20.06%.

As to `CN(C)c1nc2c(c(=O)[nH]1)CCN(C(=O)c1c[nH]c(=O)c(Cl)c1)C2`, the INHIBITION was 33.9%.

As for `O=C(c1ccco1)N1C2CCC(O)(CC2)C1CO` (stereo not given), the INHIBITION came out at 3.38%.

For `COCCN1CCC2(CC1)CN(C(=O)c1ccccc1)CCO2`, the INHIBITION came out at 58.4%.

On to `Cc1ccc(NCCCNc2nccc(-c3cn(C)nc3C)n2)nc1`, for which the INHIBITION is on record as 37.5%.

On to `CCn1cnnc1CNC(=O)N(C)Cc1cccc(OC(F)F)c1`, for which the INHIBITION is on record as 64.16%.

On to `CN1CCN(Cc2cn3c(n2)CN(C(=O)c2cccn2C)CC3)CC1`, for which the INHIBITION is -36.65%.

As for `Cc1cccc2c1cnn2CCCNC(=O)c1cnn(C)c1`, the INHIBITION is 2.66%.

`O=S(=O)(C1CC1)N1C[C@H]2CCC[C@@]2(COc2ccccn2)C1`: the INHIBITION is reported as -3.87%.

For the compound `CCc1noc(C(C)N(C)CC(=O)Nc2ccc(Br)cc2C)n1` (stereo not given), the INHIBITION worked out at 53.57%.

As to `CCn1ncc2c1CCCC2NCc1ccc2c(c1)CCO2` (stereo not given), the INHIBITION was found to be -7.81%.

In the case of `COc1ccc(NC(=O)CN2CCCCC2C2OCCO2)cc1` (stereo not given), the INHIBITION came out at -13.68%.

For the compound `CSc1ccc(NCC(=O)NCC2CC2)cc1F`, the INHIBITION turned out to be 55.66%.

In the case of `CCCC1CCCN(Cc2csc(-c3ncccn3)n2)CC1` (stereo not given), the INHIBITION stood at 33.5%.

With `c1cc(-c2nnc(C3CCCN(CC4CCCCC4)C3)o2)ccn1` (stereo not given), the INHIBITION is listed as 29.48%.

Consider `CCN(Cc1ccncc1)C(=O)c1cn(CCCc2ccccc2)nn1`, for which the INHIBITION came out at 30.42%.

Regarding `O=C(CC1CCCCC1)N1CCOCC1CO` (stereo not given), the INHIBITION is listed as 18.81%.

For the origin of these results see ChEMBL document CHEMBL4513216, “Probing the Open Global Health Chemical Diversity Library for Multistage-Active Starting Points for Next-Generation Antimalarials” (ACS Infect Dis, 2020).
